Screening data as filed in PubChem.
An excerpt weighted towards active compounds, which were near 3.9% of everything screened.
CCHFV vOTU inh: blocks the CCHF virus ovarian tumor domain protease; CCHFV vOTU protease, Pep-AMC fluorescence; inhibition, % at 11.5 µM; hit rate 0.55% among 370,000; AID 651958; in the data active = inhibition above about 30%; also: 0% = vehicle wells with enzyme and 100% = no enzyme wells
Mtb FBA inh: Mtb fructose-bisphosphate aldolase inhibition | P9WQA3 | purified M. tuberculosis FBA, fluorescence read-out | inhibition, % at 1 µM | hit rate 2.3% among 360,000 | AID 588726;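 also: 0% = vehicle and 100% = reference inhibitor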
Target sequence (P9WQA3 whole entry, looked up): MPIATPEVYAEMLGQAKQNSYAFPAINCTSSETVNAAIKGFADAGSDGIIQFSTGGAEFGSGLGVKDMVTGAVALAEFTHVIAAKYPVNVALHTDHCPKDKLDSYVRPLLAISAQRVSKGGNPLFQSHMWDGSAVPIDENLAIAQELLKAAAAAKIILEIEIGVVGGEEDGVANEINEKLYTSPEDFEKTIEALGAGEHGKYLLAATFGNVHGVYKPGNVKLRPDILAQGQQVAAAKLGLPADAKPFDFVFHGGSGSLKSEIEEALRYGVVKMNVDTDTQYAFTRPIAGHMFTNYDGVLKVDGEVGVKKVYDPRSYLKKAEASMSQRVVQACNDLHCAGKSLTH
BH1578 lux ind: inducers of Vibrio cholerae quorum light production without autoinducers; activation, % at 18.7 µM; V. cholerae BH1578 lux reporter, luminescence, 6 h; hit rate 0.16% among 350,000; in the data active = activation mostly above about 9.7%, no sharp cut-off
GDH-TPI counter-1: inhibits GDH-TPI coupling enzymes, artifact for Mtb FBA screen; GDH-TPI coupled enzyme counterscreen, NADH absorbance; inhibition, % at 4.8 µM; hit rate 1.2% among 360,000; in the data active = inhibition above about 30%;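 also: 0% = DMSO wells and 100% = wells lacking the enzyme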
Mtb FBA confirm: Mtb FBA inhibition, confirmed. purified M. tuberculosis FBA, fluorescence read-out. shares compounds with Mtb FBA inh. AID 651616. hit rate 78% among 5,600. inhibition, % at 1 µM;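 also: 0% = vehicle wells and 100% = reference inhibitor wells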
GDH-TPI counter-2: counter-screen for M. tuberculosis FBA inhibitors: GDH-TPI coupled enzyme inhibition | shares compounds with Mtb FBA inh | GDH-TPI coupled enzyme counterscreen, fluorescence | inhibition, % at 1 µM | hit rate 81% among 5,600 | AID 652141; in the data active = inhibition above about 10%
Numbers without * were called inactive; i = inactive; / = no result given; + = active, no number. Rule as the data show it, unless noted: active = inhibition above about 27%; inactive = the rest.

SMILES	CCHFV vOTU inh	Mtb FBA inh	BH1578 lux ind	GDH-TPI counter-1	Mtb FBA confirm	GDH-TPI counter-2
O=c1[nH]c2cc3c(cc2cc1CN(Cc1ccc2c(c1)OCO2)Cc1nnnn1CC1CCCO1)OCO3 (stereo not drawn)	-22.0	39.7*	-3.8	23.8	46.6*	39.6*
N#Cc1c2ccccc2nc2ccccc12	-11.0	27.6*	i	-2.2	181.9*	116.7*
O=C(NCCc1c[nH]c2ccccc12)c1ccc2[nH]c(=O)c(=O)[nH]c2c1	5.0	2.6	i	4.4	/	/
CCOC(=O)Nc1ccc2c(c1)C(=NNC(=S)NC)c1ccccc1-2	8.3	-5.1	-0.7	23.9	/	/
O=C(C[C@H]1C/C=C\C[C@@H](Cc2ccc(F)cc2)C(=O)O[C@H](c2ccccc2)CNC1=O)N[C@@H](CO)Cc1ccccc1	1.6	2.0	-0.4	-4.3	/	/
Cc1[nH]c2ccccc2c1C(=O)C(=O)NC1CC(=O)N(c2ccc(F)cc2)C1 (stereo not drawn)	-0.9	-1.8	i	6.5	/	/
Nc1ccc(Cc2nc3c(ccc4ccccc43)[nH]2)cc1	-1.0	1.4	-0.4	2.8	/	/
COc1ccccc1N1CCN(C(=O)c2coc(=O)c(Br)c2)CC1	-29.6	84.4*	-0.2	15.3	+	+
CCOC(=O)c1cnc(Cc2ccccc2)[nH]c1=O	-5.8	3.2	i	0.8	/	/
CCc1ccc(C(C(=O)NC2CCCC2)N(Cc2cccnc2)C(=O)c2csnn2)cc1 (stereo not drawn)	-2.3	-0.8	i	-4.0	/	/
NS(=O)(=O)c1ccc(CCNC(=O)C2CCC(CNS(=O)(=O)c3ccc(Br)s3)CC2)cc1 (stereo not drawn)	-2.7	-0.3	-0.5	0.6	/	/
O=C(O)/C=C\c1cn(-c2ccccc2)nc1-c1cc2ccccc2o1	-22.8	76.5*	-0.4	4.8	124.0*	101.0*
O=C(O)/C=C/c1cn(-c2ccccc2)nc1-c1cc2ccccc2o1	-20.5	90.6*	i	8.6	+	156.8*
c1ccc2[nH]c(-c3ccncc3)nc2c1	4.1	29.6*	/	2.5	+	179.0*
CC1(C)C(=O)Nc2ccccc2N1C(=O)c1ccc([N+](=O)[O-])cc1	-0.5	2.1	-0.4	14.6	/	/
COc1ccc(/C=N/c2oc(-c3ccccc3)cc2C#N)cc1OC	1.8	48.4*	1.2	2.0	28.1*	24.6*
c1ccc(OCC2CO2)cc1 (stereo not drawn)	-5.0	0.2	-0.3	-5.6	/	/
O=C(CN(Cc1ccc(Br)cc1)S(=O)(=O)c1ccccc1)NCc1cccnc1	-0.7	0.7	-12.5	-5.3	/	/
CCCOc1ccc(C2C(C(=O)OC)=C(C)N=C3SCCC(=O)N32)cc1OCC (stereo not drawn)	5.2	1.6	5.9	10.3	/	/
COc1ccccc1/C=N/NC(=S)Nc1cccnc1	22.9	2.9	-0.7	26.8	/	/
Cc1cc(C)c(C)c(S(=O)(=O)N2CCC(C(=O)NNC(=O)c3ccccc3O)CC2)c1C	-1.7	38.8*	-1.5	4.5	133.3*	112.6*
COc1ccc(CNC(=O)C23CC4CC(CC(Br)(C4)C2)C3)cc1	1.0	53.8*	i	4.5	71.3*	39.5*
COc1ccc(OC)c(/C=N/NC(=O)CC(=O)NCc2ccccc2)c1	-46.4	29.3*	0.2	-3.5	111.2*	103.2*
CN(C)CCN=Cc1c(O)n(Cc2ccc3c(c2)OCO3)c(=O)c2ccccc12	-11.2	15.5	i	4.7	/	/
Cc1cc(NC(=O)c2cccc3ccccc23)cc(C)c1OCC(=O)N1CCOCC1	-0.8	1.6	i	10.0	/	/
SMILES	CCHFV vOTU inh	Mtb FBA inh	BH1578 lux ind	GDH-TPI counter-1	Mtb FBA confirm	GDH-TPI counter-2
Cn1ncc(Cl)c1C(=O)N/N=C/c1cc2c(cc1[N+](=O)[O-])OCO2	5.5	4.6	-0.3	7.6	/	/
COc1ccc(CCNC(=O)CSc2nc3sc(C(=O)O)c(C)c3c(=O)[nH]2)cc1OC	-0.7	-1.0	7.7	9.7	/	/
CCOc1ccc(C(C(=O)NCC2CCCO2)N(C(=O)c2snc(C(N)=O)c2N)c2cccc(F)c2)cc1 (stereo not drawn)	-30.3	34.2*	-0.2	8.8	91.0*	72.0*
COc1ccc(C2Nc3ccccc3C(=O)N2C2CCCCC2)cc1 (stereo not drawn)	-70.6	85.2*	-0.3	0.6	1.3	-0.3
COc1ccc(OC)c(/C=C/C(=O)N2CCN(S(=O)(=O)c3ccc(C)cc3C)CC2)c1	-32.1	29.4*	i	12.5	-1.5	-3.1
Cc1cccn2c(=O)c3cc(C(=O)NC4CCS(=O)(=O)C4)n(Cc4ccccc4)c3nc12 (stereo not drawn)	-26.8	39.9*	-3.1	21.6	114.4*	92.2*
CCN(CC)C(=O)COc1c(-c2ccco2)oc2ccccc2c1=O	-30.2	27.4*	i	33.3*	155.6*	154.7*
